From PubChem BioAssay AID372 (MTDP, 2006)
Out of some 100,000 compounds screened, about 770 (0.77%) were called active. Many of the other results were omitted from the sample, so actives are more common in it than they were. Values without a mark were called inactive. No stated cut-off is given here; in the data, active means inhibition above about 50%; inactive means the rest.

molecular target: Gag-Pol polyprotein (Human immunodeficiency virus type 1 group M subtype B (isolate HXB2)) (UniProt P04585); test: RNase H inhibition, HIV 1 Gag Pol polyprotein, FRET biochemical assay, screening (AID 372); conditions: HIV-1 RT RNase H, FRET RNA/DNA substrate fluorescence; at 10 µM; active compounds read high

SMILES	inhibition
Cc1ccc(/C=C2/SC(=S)NC2=O)cc1[N+](=O)[O-]	8%
Cc1ccc(C(=O)N/N=C/C=C/c2ccc([N+](=O)[O-])cc2)cn1	1%
Cc1cc(/C=C2/C(=O)NC(=O)N(Cc3ccco3)C2=O)c(C)n1-c1ccc([N+](=O)[O-])cc1	14%
COc1ccc(-n2c(C)cc(/C=C(\C#N)C(=O)Nc3ccccc3)c2C)cc1	11%
O=C(Nc1ccccc1C#Cc1ccccc1)c1ccc(-c2ccccc2)cc1	0%
Cc1ccc2oc(-c3cccc(NC(=O)/C=C/c4ccco4)c3)nc2c1	6%
Cc1ccc(C(=O)Nc2ccc(I)cc2)o1	0%
O=C(N/N=C/c1ccccc1[N+](=O)[O-])c1ccc(O)c(O)c1	51% (active)
COc1ccc(NCC(O)Cn2c3ccc(Cl)cc3c3cc(Cl)ccc32)c(OC)c1 (stereo not drawn)	27%
O=C(c1nn2c(c1Br)NC(c1cccs1)CC2C(F)(F)F)N1CCOCC1 (stereo not drawn)	0%
N#C/C(=C/c1ccccc1OS(=O)(=O)c1ccccc1)c1ccc([N+](=O)[O-])cc1	16%
COC(=O)c1cc(NC(=O)c2ccc(-c3ccccc3[N+](=O)[O-])o2)cc(C(=O)OC)c1	45%
Cc1cc(C)c2nc3s/c(=C\c4ccc(Cl)cc4Cl)c(=O)n3c2c1	0%
Cc1ccc(CN2CCN(/N=C\c3ccccc3)CC2)cc1	8%
CCOc1ccc(/C=C2\C(=O)NC(=O)N(c3cc(C(F)(F)F)ccc3Cl)C2=O)cc1OC	11%
O=C(Cc1ccccc1)Nc1ccncc1	11%
Cc1ccccc1-c1nc2ccccc2c(=O)n1/N=C/c1c[nH]c2ccccc12	10%
COc1ccc(-c2csc(N3N=C(c4ccc(Cl)cc4)CC3c3ccc(OC)c(OC)c3)n2)cc1F (stereo not drawn)	3%
CC(=O)c1cccc(NC(=O)/C(=C\c2ccc(Br)cc2)NC(=O)c2ccc(C)cc2)c1	42%
O=C(Nc1ccc2oc(-c3ccccc3)nc2c1)c1ccc2c(c1)OCCO2	11%
CCOc1cc(/C=N/NC(=O)c2ccncc2)ccc1OC(=O)c1ccco1	5%
CCOc1ccccc1NC(=O)CSCc1ccc(Cl)cc1Cl	48%
COc1ccc(/C=C2\SC(=S)NC2=O)c(OC)c1OC	0%
O=C(Nc1c(-c2ccccc2)c2cc(Br)ccc2[nH]c1=O)c1cccc(Cl)c1	23%
CC(=O)Oc1ccc2c(=O)c(-c3nc4ccccc4[nH]3)c(C)oc2c1	3%
CCCc1cc2c(-c3ccccc3)cc(=O)oc2cc1OCC(=O)O	9%
O=[N+]([O-])c1cc(Cl)c(-c2ccco2)c(Cl)c1	57% (active)
Cc1cccc(N2C(=O)/C(=C/C=C/c3ccco3)C(=O)NC2=S)c1	11%
